The full list was thinned out, with hits kept by preference.
ERG-DNA inh – inhibitors of human ERG Ets domain-DNA interaction; hit rate 0.028% among 370,000; P11308; Potency, µM (doses to about 76.9 µM), hits mostly inhibitors; fluorescence polarization, His-ERG Ets domain / labelled DNA; active means well fitted inhibition curve with a large enough effect in the polarisation, with a control signal flat; inconclusive means small, poorly fitted or top-dose-only effect, or effect the other way, or a change in a side signal; inactive means no such curve, though single readings can be large or run the other way; the % refers to the polarisation;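 further: polarization taken with two DNA probes labelled with fluorescein and Texas red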
Target sequence (P11308 whole entry, looked up, the tested form may be a part): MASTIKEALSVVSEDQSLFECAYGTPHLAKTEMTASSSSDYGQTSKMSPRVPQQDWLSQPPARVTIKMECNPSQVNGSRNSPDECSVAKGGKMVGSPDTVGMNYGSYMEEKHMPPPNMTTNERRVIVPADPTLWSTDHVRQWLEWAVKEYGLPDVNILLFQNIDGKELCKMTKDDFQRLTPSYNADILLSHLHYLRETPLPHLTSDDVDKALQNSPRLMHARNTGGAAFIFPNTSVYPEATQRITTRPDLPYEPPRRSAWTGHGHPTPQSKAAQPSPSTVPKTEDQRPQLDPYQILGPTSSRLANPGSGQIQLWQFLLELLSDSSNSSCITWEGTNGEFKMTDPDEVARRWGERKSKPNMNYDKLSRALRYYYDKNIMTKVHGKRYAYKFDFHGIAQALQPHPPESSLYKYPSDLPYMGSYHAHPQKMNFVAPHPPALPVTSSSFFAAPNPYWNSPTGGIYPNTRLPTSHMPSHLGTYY
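His-tagged ERG Ets domain (1 uM in the protein solution; 300mM KCl, 50mM Tris-HCl, 1mM EDTA, 1mM DTT, pH 7.5) received compound, then a probe mix of 5 nM fluorescein-DNA and 100nM Texas-615-DNA. Fluorescence polarization was read for both dyes.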
RORg inh – inhibitors of mouse ROR gamma transcriptional activity; Drosophila S2 Gal4-RORgamma UAS-luciferase reporter, 20 h; Potency, µM (highest dose often 53.6 µM), most hits filed as inhibitors; hit rate 5.4% among 310,000; further: nearly all actives have a fitted effect of over 60% in size
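Compounds are pin-transferred onto Drosophila Schneider cells expressing a copper-inducible Gal4–ROR gamma transactivation domain fusion. After 1 hr, copper sulfate is added to 700 uM final; luciferase is read 20 hr later.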
VP16 counter – counter-screen for ROR gamma inhibitors: Gal4-VP16 reporter; Drosophila S2 Gal4-VP16 UAS-luciferase, luminescence, 20 h; Potency, µM (highest dose often 53.6 µM), actives largely listed as inhibitors; hit rate 3.5% among 310,000; AID 2546;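 further: Gal4-VP16 expression switched on by copper sulfate through the metallothionein promoter; nearly all actives have a fitted effect of over 50% in size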
Integrin act MD – activators of alpha7 integrin expression for muscular dystrophy | Potency, µM (series often up to 38.3 µM), hits mostly activators | hit rate 0.064% among 350,000 | alpha7betagal myoblasts, beta-gal FDG fluorescence, 48 h; further: nearly all actives have a fitted effect of over 60% in size
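alpha7betagal+/- myoblasts (passage 13, 250/well) treated 48 h at 37C with compounds at 1:260 dilution of DMSO stock. Lysed, then beta-galactosidase activity read as FDG fluorescence (ex 480/em 540) after 30 min, with pre-read for autofluorescence.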
Giardia kill – kills Giardia lamblia; Giardia lamblia trophozoite viability; activity change, % at 7.66 µM, hits read low; hit rate 0.15% among 340,000; AID 540267; in the data active means activity change below about -80%; inconclusive means between about -30% and that limit;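 further: parasites exposed to compound for two days anaerobically before the ATP read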
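Media and compound were dispensed first, then trophozoites at 100 cells/well; plates sat 48 hrs at 37 deg C without oxygen before ATP luminescence reagent was added and read after 15-30 min at room temperature.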
Of the large screens only hits and unclear results are named; the others gave an inactive call. Unless noted, the call rests on the fitted dose curve; in most records, active means well fitted curve in the direction sought with a large enough effect; inconclusive means small, poorly fitted or top-dose-only effect, or another doubt; inactive means no such curve, though single readings can be large; an effect the other way counts as inactive or inconclusive.

CCCCn1c(CN2CCN(c3ccccc3)CC2)nc2c1c(=O)n(C)c(=O)n2C	VP16 counter 6.31µM
Cn1nc(C(C)(C)C)cc1C(=O)NCc1cc(F)cc2c1OCOC2	RORg inh inconclusive, VP16 counter 3.5µM
Cc1cc(C(=O)N/N=C/c2cc(Cl)cc([N+](=O)[O-])c2O)c2ccccc2n1	RORg inh 1.58µM, VP16 counter 11.2µM
S=c1[nH]nc(COc2ccccc2)n1/N=C/C=C/c1ccccc1	RORg inh inconclusive, VP16 counter 4.47µM
COc1cccc(/C=C/C(=O)Nc2ccc3c(c2)OCCO3)c1OC	RORg inh 1.12µM, VP16 counter inconclusive, Giardia kill inconclusive
Cc1nn(-c2ccccn2)c2c1C(c1c(F)cccc1Cl)C1=C(N2)c2ccccc2C1=O (centres undefined)	RORg inh 1.6µM, VP16 counter 7.9µM (no result: ERG-DNA inh, Integrin act MD, Giardia kill)
C/C(=N\NC(=S)NC(C)C)c1ccc(Cl)s1	RORg inh 1.12µM, VP16 counter inconclusive
COc1ccccc1NS(=O)(=O)c1ccc(NN=C2CCCC2)c([N+](=O)[O-])c1	RORg inh inconclusive, VP16 counter 18µM
Cn1c(-c2ccc(C(C)(C)C)cc2)n[nH]c1=S	RORg inh 3.2µM, VP16 counter 5.6µM
Cc1ccc(Nc2ccc([N+](=O)[O-])nc2[N+](=O)[O-])cc1	RORg inh inconclusive, VP16 counter inconclusive, Giardia kill -96
C/C(=N\NC(N)=S)C1=CCC2C3CC[C@H]4CC(O)CC[C@]4(C)C3CC[C@]12C (some centres undefined)	RORg inh 2.51µM, VP16 counter inconclusive
COC(=O)NC(CCc1ccccc1)C(C(=O)OC)C(=O)OC (centres undefined)	none (no result: ERG-DNA inh, Integrin act MD, Giardia kill)
NC(=S)NNc1c(F)c(F)c(F)c(F)c1F	RORg inh 13µM, VP16 counter inconclusive
CC(C)CC(C(=O)NCCc1ccccc1)N1Cc2ccccc2C1=O (centres undefined)	none (no result: RORg inh, VP16 counter, Integrin act MD, Giardia kill)
Cn1nc(Oc2nc(N3CCOCC3)nc(N3CCOCC3)n2)ccc1=O	none
CN(C)c1ccc(CNCc2cccnc2)cc1	none (no result: RORg inh, VP16 counter)
COc1ccc(CCN2CC(C(=O)NCCc3cn[nH]c3)CCC2=O)cc1 (centres undefined)	none
CC(C)Oc1ccc(OCCSc2nc3ccccc3n2CC(=O)O)cc1	none
O=C(NC(=S)N(CCO)Cc1ccccc1)c1ccc(S(=O)(=O)N2CCCC2)cc1	RORg inh 2.2µM, VP16 counter 4.5µM
Cc1ccc(S(=O)(=O)/N=C2\C(=O)c3ccccc3C([O-])=C2n2cc[n+](CCC(C)C)c2)cc1	RORg inh 8.91µM, VP16 counter inconclusive (no result: ERG-DNA inh)
O=C(C1CC1)N1CCc2cc(Br)cc(S(=O)(=O)N3CCN(c4ccccn4)CC3)c21	VP16 counter 22.4µM
O=C(N/N=C/c1ccco1)c1cc(-c2ccc(Cl)s2)[nH]n1	none
Cc1noc(C)c1COc1ccc(C(=O)NNC(=O)c2ccccc2O)cc1	none (no result: RORg inh, VP16 counter)
Cn1c(=S)c2[nH]c(SCCN)nc2n(C)c1=O	none (no result: RORg inh, VP16 counter)
CCCN1CCCC(c2cccc(S(C)(=O)=O)c2)C1 (centres undefined)	none (no result: ERG-DNA inh, Integrin act MD, Giardia kill)
COC(=O)N/N=C/c1cn(CCOc2cccc(OC)c2)c2ccccc12	none
Cc1ccc(-c2nc3cccc(C)n3c2Nc2ccc(F)cc2)o1	none (no result: ERG-DNA inh, RORg inh, VP16 counter, Integrin act MD)
O=C(Nc1ccccc1)N(CCN1CCOCC1)Cc1ccccc1F	RORg inh inconclusive
O=C(N/N=C/c1ccc(C(F)(F)F)cc1)c1ccc(O)cc1	RORg inh 1.8µM, VP16 counter 4.5µM
COc1ccc(C(=O)c2oc3ccccc3c2N)cc1	VP16 counter 10µM
Cc1sc(N/N=C/c2cccs2)nc1-c1ccccc1	RORg inh 7.1µM, VP16 counter 10µM
O=C(O)C1CCC(C(=O)O)SS1 (centres undefined)	none (no result: RORg inh, VP16 counter)
NS(=O)(=O)c1ccc(CCNC(=O)Cc2ccccc2[N+](=O)[O-])cc1	none
CN(C)c1ccc(C(=O)/C=C/c2ccccc2)cc1	RORg inh 11µM, VP16 counter inconclusive, Giardia kill inconclusive
CCOc1cc2[nH]c(=S)n(CCCN(CC)CC)c(=O)c2cc1OCC	none
C=CCSc1nnc(NC(=O)c2nc(SCC)ncc2Cl)s1	RORg inh 11.2µM, VP16 counter inconclusive
CC1(C)CC(=O)C(CO)=C(c2cccc3ccccc23)C1=O	none (no result: RORg inh, VP16 counter)
O=C(/C=C/c1ccc([N+](=O)[O-])cc1)c1ccccc(=O)c1O	none (no result: RORg inh, VP16 counter)
Cc1cccc(NC(=O)C2CCCN(S(=O)(=O)c3cccs3)C2)c1C (centres undefined)	none
Cc1cccc(C)c1NC(=S)N(CCN(C)C)Cc1cccs1	RORg inh 10µM
O=C(NC(=S)Nc1ccc(CN2CCOCC2)cc1)c1ccc2c(c1)OCCO2	RORg inh inconclusive, VP16 counter inconclusive
O=S(=O)(Nc1cc(Sc2cccc3cccnc23)c(O)c2ccccc12)c1ccccc1	RORg inh 1.3µM, VP16 counter 2.8µM (no result: ERG-DNA inh, Integrin act MD, Giardia kill)
CC(=O)N1CCN(c2ccc(NC(=O)c3ccco3)cc2)CC1	none
COc1cc(O)c(C=Nc2ccccc2NS(=O)(=O)c2ccc(C)cc2)c(OC)c1	none (no result: RORg inh, VP16 counter)
COc1cc(OC)cc(-c2nnc3n2N=C(c2ccc(OC)cc2OC)CS3)c1	RORg inh inconclusive (no result: ERG-DNA inh, Integrin act MD, Giardia kill)
CCOCCO	none (no result: ERG-DNA inh, Integrin act MD, Giardia kill)
O=C(NC(=S)N(Cc1ccccc1)Cc1ccccc1)c1ccccc1F	RORg inh 0.251µM, VP16 counter 0.708µM
O=C(COC(=O)/C=C/c1ccc(Br)o1)NCCCN1CCCC1=O	none
CCNC(=S)NNC(=O)c1cc(-c2cccnc2)nc2ccccc12	RORg inh 16µM, VP16 counter inconclusive, Integrin act MD inconclusive
Cc1cccc(C(=O)Nc2ccc(N3CCC(CCN4CCOCC4)CC3)c(C(=O)O)c2)c1	none (no result: RORg inh, VP16 counter, Integrin act MD, Giardia kill)
Cc1ccc(S(=O)(=O)/N=C2/C=C(Sc3ncn[nH]3)C(=O)c3ccccc32)c(C)c1	RORg inh 11.2µM, VP16 counter 5.01µM (no result: ERG-DNA inh, Integrin act MD, Giardia kill)
CC(=O)c1c(O)cc(O)c(C(C)=O)c1O	RORg inh inconclusive, VP16 counter 10µM
COc1cc(/C(C)=N/NC(=S)NC(C)C)cc(OC)c1OC	RORg inh 3.16µM, VP16 counter 5.01µM
Cc1ccc(S(=O)(=O)Nc2cccc3cccnc23)cc1	RORg inh 1.1µM, VP16 counter 1.8µM
CCc1ccccc1NCC(=O)Nc1ccc(Cl)c(C(F)(F)F)c1	VP16 counter inconclusive (no result: ERG-DNA inh)
C1=C(CCNc2ncnc3c2[nH]c2ccccc23)CCCC1	RORg inh 7.94µM, VP16 counter 0.708µM
CC(/C=N/NC(=O)c1cccc([N+](=O)[O-])c1)=C\c1ccccc1	none
COc1ccccc1C(=O)NC(=O)COC(=O)c1cnccn1	none (no result: ERG-DNA inh, RORg inh, VP16 counter, Giardia kill)
CCNc1nc(ON=C(C)C)nc(N(C)C)n1	RORg inh 14.1µM
FC(F)(F)c1cccc(NC(=S)N(CCCN2CCCC2)Cc2cccn2Cc2ccc(Cl)cc2)c1	RORg inh 14µM, VP16 counter inconclusive
